Source: PubChem BioAssay (Milwaukee Institute for Drug Discovery)
A selection: hits, their analogues and other compounds. The true share with any hit is near 6.9%.
Cy5 interf NS3h: Cy5 fluorescence interference, HCV helicase counter-screen | Cy5-dT15 DNA with NS3h; actives lie on both sides; signal over control mean, under 1 quenches | fluorescence interference ratio at 100 µM | hit rate 6% among 16,000 | AID 720488;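 active = compound fluorescence over control fluorescence at most 0.8, a quencher, or at least a set upper limit, an enhancer; inactive = ratio between 0.8 and the set upper limit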
NS3h inh CB: hepatitis C NS3 helicase inhibition, primary screen. NS3h Cy5-dT15 DNA binding, fluorescence polarization. inhibition, % at 100 µM. hit rate 1.6% among 16,000;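 active = inhibition above the average over every tested compound plus 3 SD, cut at about 40% in these data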
Numbers stand for hits; n = inactive.

SMILES | Cy5 interf NS3h | NS3h inh CB
COc1ccc(CCNS(=O)(=O)c2ccc3ccccc3c2)cc1 | n | n
O=C1NC(=O)N(c2ccccc2F)C(=O)/C1=C/c1ccc(OCc2cccc(C(=O)O)c2)cc1 | n | n
CCOc1ccc(C(=O)Nc2ccc(N3CCOCC3)c(Cl)c2)cc1Cl | n | n
COC(=O)c1ccc2c(c1O)C(=O)c1ccccc1C2=O | 0.8 | n
CC12c3ccccc3C(C)(c3ccccc31)C1C(=O)N(c3ccc(C(=O)O)cc3)C(=O)C12 (stereo not given) | 0.72 | n
Cc1cc(/C=C2\C(=O)NC(=O)N(c3cccc(Br)c3)C2=O)c(C)n1-c1cccnc1 | n | n
O=C1/C(=C/c2cccc(Br)c2)SC(=S)N1CC(=O)N(CCO)c1ccccc1 | n | n
CC(=O)Nc1ccc(S(=O)(=O)NC(C)=O)cc1 | n | n
CC1CCC(C(C)C)C(OC(=O)c2ccco2)C1 (stereo not given) | n | n
COc1ccc2c(c1)C(NC(=O)C(F)(F)F)CC2=O (stereo not given) | 0.62 | n
COC(=O)c1cc(Nc2nc3ccccc3nc2NS(=O)(=O)c2ccccc2)ccc1Cl | 0.69 | n
Nc1cc[n+](CC(=O)c2ccccc2)cc1 | 0.77 | n
O=C(O)c1ccc(NC(=S)NC(=NS(=O)(=O)c2ccc(Cl)cc2)c2ccccc2)cc1 | n | n
CC(=O)C(C(=O)c1ccccc1)C1(O)C(=O)Nc2ccccc21 (stereo not given) | 0.79 | n
O=C(Nc1nnc(Cc2ccc(Cl)cc2)s1)c1ccccc1F | 0.7 | n
CSc1ccccc1NC(=O)c1nn2c(c1Br)NC(c1cccs1)CC2C(F)(F)F (stereo not given) | 0.74 | n
O=C1C(Cl)=C(NCCc2ccccc2)C(=O)N1c1cccc(Cl)c1Cl | n | n
CCOc1ccccc1NC(=O)c1ccc(OC)cc1 | 1.3 | n
O=C(c1cc(F)c(F)cc1Cl)N1CCN(c2ccc([N+](=O)[O-])c3ncccc23)CC1 | n | n
CCOc1cc(/C=C2/SC(=O)NC2=O)ccc1OCc1ccc(Cl)cc1 | n | n
COC(=O)c1ccccc1NC(=O)c1cnn2c(C(F)(F)F)cc(-c3ccccc3)nc12 | 0.65 | n
COc1ccc(C(=O)NCc2ccccc2C)cc1 | n | n
O=C1NC(=O)N(c2ccccc2)C(=O)/C1=C\c1ccc(OCc2ccccc2F)cc1 | n | n
O=C(COc1ccc2c(c1)oc(=O)c1ccccc12)OCc1ccccc1 | n | n
CCn1c(-c2ccc([N+](=O)[O-])cc2)n[nH]c1=S | n | n
SMILES | Cy5 interf NS3h | NS3h inh CB
CC12CC3CC(C)(C1)CC(CNC(=O)COc1ccccc1)(C3)C2 | 0.7 | n
O=C1CSC(c2ccc(Cl)cc2)N1c1ccc(Cl)c(Cl)c1 (stereo not given) | n | n
O=C(NCCCO)C(=O)NCC1CCCO1 (stereo not given) | n | n
COc1cc(/C=C2/SC(=S)N(CCC(=O)Nc3ccccc3C(=O)O)C2=O)cc(OC)c1OC | n | n
C=CCc1c(C)nc2cc(-c3cccc(F)c3)[nH]n2c1=O | 1.2 | n
Ic1cccc(/C=N\n2cnnc2)c1 | n | n
O=[N+]([O-])c1ccccc1NC(=NS(=O)(=O)c1ccccc1)c1ccccc1 | n | n
CCOc1ccc(-n2nc3ccc(NC(=O)c4ccc(Cl)cc4)cc3n2)cc1 | 0.64 | n
CCOc1ccc(/C=C2\C(=O)NC(=O)N(c3cccc(Cl)c3)C2=O)cc1Cl | n | n
NC(=O)c1ccc(NC(=O)c2ccc(I)cc2)cc1 | n | n
CC(=O)N=C1SC2CS(=O)(=O)CC2N1c1c(Cl)cccc1Cl (stereo not given) | 1.3 | n
CCC(C(=O)Nc1nc2ccccc2s1)c1ccccc1 (stereo not given) | n | n
Cc1cccc(OCC(=O)Nc2cccc(C(=O)O)c2)c1C | n | n
O=C(COc1cccc2ccccc12)NCC1CCCO1 (stereo not given) | 0.772 | n
COc1ccc(O)c(-c2cc(-c3ccccc3C)[nH]n2)c1 | n | n
CCOC(=O)C1=C(O)/C(=C/c2cccc(Br)c2)SC1=Nc1ccccc1 | 0.66 | n
C/C(=N/N=C1\NC(=O)C(CC(=O)Nc2ccccc2C)S1)c1ccc(F)cc1 (stereo not given) | n | n
O=C1NN=C2C3CCC4CC12CC1(C3)C(=O)NN=C41 | 0.74 | n
COc1ccc(N(CC(=O)Nc2ccc3ccccc3c2)S(=O)(=O)c2ccccc2)cc1Cl | n | n
CCOc1ccc(NC(=NS(=O)(=O)c2ccccc2)c2ccccc2)cc1 | n | n
COC(=O)C1(C(=O)OC)C(C)C1(C(=O)OC)C(=O)OC | n | n
O=C1ON=C(c2ccc(Cl)cc2)/C1=C/c1ccccc1Cl | n | n
Cc1ccc2nc(-c3cc(NC(=O)c4cccs4)ccc3Cl)oc2c1 | n | n
O=C1c2ccccc2C(=O)N1c1ccc2c(c1)C(=O)N(c1ccccc1)C2=O | n | n
